Tested on: Caenorhabditis elegans dauer (daf-2(e1370))
Assay: proportion of mobile C. elegans dauer larvae relative to DMSO control (fraction of DMSO control); higher = more viable, less nematicidal, active = 0.63 or less; extreme values may be limits of the assay
Conditions: 60 µM; 5 days; temperature: 20 °C
Procedure: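 DODA library (846 commercial 1,3,4- and 1,2,4-oxadiazole compounds plus commercial nematicide controls) screened at a single dose of 60 µM (0.6% DMSO) in 96-well plates, two biological replicates. Read-outs: C. elegans N2 L1 survival/reproduction score at day 6, 20 °C (0: 0-10 worms, 1: 11-20, 2: 21-50, 3: >50, 4: overgrown/starved). C. elegans daf-2 dauer, D. dipsaci and M. hapla J2 mobility at day 5, 20 °C, and P. penetrans mobility at day 5, 20 °C, each relative to DMSO controls. M. hapla egg hatching at day 12, 25 °C, relative to the mean of 8 DMSO wells on the same plate.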

**Q.** For `Clc1ccccc1-c1noc(COc2ccc(Br)cc2)n1`, which “proportion of mobile C. elegans dauer larvae” value (from here on “proportion”) is on record?
**A.** The value was 1 (inactive).

**Q.** `Cc1ccccc1OCc1nc(-c2ccc(Br)cc2)no1` was tested. Which “proportion” value did it give?
**A.** Its value is 1 (inactive).

**Q.** Which “proportion” value does the source give for `CCOc1ccc(-c2nc(-c3ccccc3)no2)cc1` here?
**A.** The value was 1 (inactive).

**Q.** With `Cc1ccc(NC(=O)CSc2nnc(-c3ccco3)o2)cc1Br` as the molecule, how does the “proportion” value read?
**A.** The value was 1 (inactive).

**Q.** How did the “proportion” value turn out when `N#Cc1ccccc1CSc1nnc(-c2ccco2)o1` was run?
**A.** The value was 0.85 (inactive).

**Q.** With `O=C(CSc1nnc(-c2ccco2)o1)NC1CCCCC1` as the molecule, how does the “proportion” value read?
**A.** The value was 1 (inactive).

**Q.** How did the “proportion” value turn out when `c1ccc(-c2noc(C3COc4ccccc4O3)n2)cc1` (stereo not given) was run?
**A.** The value was 0.539 (active).

**Q.** Which “proportion” value does the source give for `COC(=O)c1ccc(NC(=O)CSc2nnc(-c3ccc(Cl)cc3Cl)o2)cc1` here?
**A.** Its value is 1 (inactive).

**Q.** How did the “proportion” value turn out when `Cc1cccc(-c2nnc(SCC(=O)NCCc3ccccc3)o2)c1` was run?
**A.** The value was 1 (inactive).

**Q.** For `Brc1cccc(-c2nnc(SCc3ccccc3)o2)c1`, which “proportion” value is on record?
**A.** The value was 1 (inactive).

**Q.** Which “proportion” value does the source give for `O=C(Nc1ccccc1-c1nc(-c2cccnc2)no1)c1cccc(Cl)c1` here?
**A.** The value was 1 (inactive).

**Q.** How did the “proportion” value turn out when `COc1cccc(-c2noc(COc3ccc(C(C)C)cc3)n2)c1` was run?
**A.** The value was 1 (inactive).

**Q.** `Cc1cccc(OC(C)c2nc(-c3ccncc3)no2)c1` (stereo not given) was tested. Which “proportion” value did it give?
**A.** The value was 0.85 (inactive).

**Q.** `N#Cc1ccccc1CSc1nnc(-c2ccccc2)o1` was tested. Which “proportion” value did it give?
**A.** Its value is 1 (inactive).

**Q.** `O=C(Nc1cccnc1)c1ccccc1-c1nc(-c2ccc(Cl)cc2)no1` was tested. Which “proportion” value did it give?
**A.** Its value is 1 (inactive).

**Q.** Which “proportion” value does the source give for `COc1cccc(-c2nnc(SCC(=O)Nc3cccc(C(F)(F)F)c3)o2)c1` here?
**A.** The value was 1 (inactive).

**Q.** With `Cc1ccccc1-c1noc(CSc2nc3ccccc3[nH]2)n1` as the molecule, how does the “proportion” value read?
**A.** Its value is 1 (inactive).

**Q.** Which “proportion” value does the source give for `Cc1ccc(-c2noc(-c3ccc(Br)cc3)n2)cc1` here?
**A.** Its value is 1 (inactive).

**Q.** Which “proportion” value does the source give for `O=C(CSc1nnc(-c2cccc(Br)c2)o1)c1ccccc1` here?
**A.** The value was 1 (inactive).

**Q.** For `O=C(CSc1nnc(-c2ccc(Cl)cc2Cl)o1)Nc1ccccn1`, which “proportion” value is on record?
**A.** The value was 1 (inactive).

**Q.** With `Cc1cccc(OCc2nc(-c3ccc(Br)cc3)no2)c1` as the molecule, how does the “proportion” value read?
**A.** The value was 1 (inactive).

**Q.** With `O=C(CSc1nnc(-c2ccccc2)o1)Nc1ccccc1C(F)(F)F` as the molecule, how does the “proportion” value read?
**A.** Its value is 1 (inactive).

**Q.** For `COc1ccccc1NC(=O)c1ccccc1-c1nc(-c2ccccc2F)no1`, which “proportion” value is on record?
**A.** The value was 1 (inactive).

**Q.** Which “proportion” value does the source give for `CCn1c(SCc2nc(-c3cccs3)no2)nnc1-c1ccco1` here?
**A.** The value was 1 (inactive).

**Q.** How did the “proportion” value turn out when `Cc1cc(OC(C)c2nc(-c3ccccn3)no2)ccc1Cl` (stereo not given) was run?
**A.** Its value is 1 (inactive).

**Q.** For `COc1ccc(-c2nnc(SCC(=O)OCc3ccccc3)o2)cc1`, which “proportion” value is on record?
**A.** Its value is 1 (inactive).

**Q.** How did the “proportion” value turn out when `Cc1ccc(-c2noc(CSc3nc4ccccc4[nH]3)n2)cc1` was run?
**A.** The value was 1 (inactive).

**Q.** `COc1ccc(-c2noc(CSc3nc(C)cc(C)n3)n2)cc1` was tested. Which “proportion” value did it give?
**A.** Its value is 1 (inactive).

**Q.** How did the “proportion” value turn out when `Clc1ccccc1OCc1nc(-c2ccccn2)no1` was run?
**A.** Its value is 1 (inactive).

**Q.** `CCOc1ccccc1-c1nc(-c2ccc(Cl)cc2)no1` was tested. Which “proportion” value did it give?
**A.** Its value is 1 (inactive).

**Q.** `COc1nc(-c2ccc(Cl)cc2)ccc1-c1noc(-c2ccncc2)n1` was tested. Which “proportion” value did it give?
**A.** Its value is 1 (inactive).

**Q.** For `Cc1ccoc1-c1nnc(-c2ccco2)o1`, which “proportion” value is on record?
**A.** The value was 1 (inactive).

**Q.** With `COc1ccc(-c2nnc(SCc3ccc(C#N)cc3)o2)cc1` as the molecule, how does the “proportion” value read?
**A.** Its value is 1 (inactive).

**Q.** Which “proportion” value does the source give for `COc1ccc(-c2nnc(SCc3ccc(Cl)cc3Cl)o2)cc1` here?
**A.** The value was 1 (inactive).

**Q.** `Cc1ccc(OCc2nc(-c3cccnc3)no2)c(Br)c1` was tested. Which “proportion” value did it give?
**A.** The value was 1 (inactive).

**Q.** `Cc1cc(Cl)ccc1OCc1nc(-c2ccccc2)no1` was tested. Which “proportion” value did it give?
**A.** Its value is 1 (inactive).

**Q.** Which “proportion” value does the source give for `CC(C)C(=O)Nc1ccccc1-c1nc(-c2ccncc2)no1` here?
**A.** The value was 1 (inactive).

**Q.** `COc1ccc(-c2noc(-c3ccc(C)cc3)n2)cc1` was tested. Which “proportion” value did it give?
**A.** Its value is 1 (inactive).

**Q.** With `CN(C)c1ccc(-c2nnc(SCc3ccccc3)o2)cc1` as the molecule, how does the “proportion” value read?
**A.** Its value is 1 (inactive).

**Q.** Which “proportion” value does the source give for `CCOc1nc(C)ccc1-c1noc(-c2ccccc2F)n1` here?
**A.** The value was 1 (inactive).

From the supplement of paper PMC11219838
